Tb PFK inh = qHTS Assay to Find Inhibitors of T. brucei phosphofructokinase; ATP-dependent 6-phosphofructokinase (Trypanosoma brucei brucei), O15648; T. brucei PFK, ADP-Glo luminescence; 330,000 compounds, 0.17% hits; Potency, µM (highest dose often 57.5 µM), without a hit: at the highest dose activity, negative = inhibition, hits mostly inhibitors;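 further: 0% = uninhibited 1x PFK enzyme wells and -100% = no-enzyme wells; nearly all actives have a fitted effect of over 60% in size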
Target sequence (O15648 whole entry, looked up): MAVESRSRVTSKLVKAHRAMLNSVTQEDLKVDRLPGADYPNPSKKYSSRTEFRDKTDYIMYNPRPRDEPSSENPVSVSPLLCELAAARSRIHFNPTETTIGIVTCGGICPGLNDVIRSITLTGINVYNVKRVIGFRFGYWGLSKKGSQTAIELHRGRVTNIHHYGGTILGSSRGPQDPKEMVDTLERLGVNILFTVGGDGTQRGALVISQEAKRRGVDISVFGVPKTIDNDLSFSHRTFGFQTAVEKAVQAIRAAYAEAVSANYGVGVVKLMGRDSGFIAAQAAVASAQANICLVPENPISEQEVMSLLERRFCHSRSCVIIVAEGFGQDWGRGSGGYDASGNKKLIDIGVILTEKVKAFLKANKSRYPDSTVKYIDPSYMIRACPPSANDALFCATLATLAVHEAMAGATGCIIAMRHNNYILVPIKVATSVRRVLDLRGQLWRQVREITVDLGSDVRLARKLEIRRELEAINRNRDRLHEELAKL
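ADP-Glo luminescence quantified ADP after 45 min at room temperature, with 1.25 nM T. brucei PFK, 0.1 mM ATP and 0.5 mM fructose-6-phosphate in pH 8.0 TEA buffer. qHTS titrations up to 57 µM; curves classified by quality.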
Pin1 inh = qHTS Assay to Find Inhibitors of Pin1. Potency, µM (titrated, usually from 115 µM), for inactives: at the highest dose activity, negative = inhibition, hits mostly inhibitors. Pin1 FP peptide displacement, HiFluor488, 10 min. Peptidyl-prolyl cis-trans isomerase NIMA-interacting 1 (Homo sapiens), Q13526. 390,000 compounds, 0.009% hits. AID 504891, 2011; active means well fitted inhibition curve with a large enough effect in the polarisation, with a control signal flat, not every such curve was filed as active; inconclusive means small, poorly fitted or top-dose-only effect, or effect the other way, or a change in a side signal; inactive means no such curve, though single readings can be large or run the other way; the % refers to the polarisation; further: on the % scale 0 is the no-effect control and ±100 the full control effect
Target sequence (Q13526 whole entry, looked up): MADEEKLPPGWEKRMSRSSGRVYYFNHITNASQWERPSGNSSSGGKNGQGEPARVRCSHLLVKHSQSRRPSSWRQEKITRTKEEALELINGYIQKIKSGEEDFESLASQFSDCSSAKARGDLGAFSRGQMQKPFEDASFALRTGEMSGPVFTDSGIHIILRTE
PLK1 PBD block = qHTS for Inhibitors of PLK1-PDB (polo-like kinase 1 - polo-box domain): Primary Screen. 360,000 compounds, 2.8% hits. AID 720504, 2013. Potency, µM, without a hit: max response, negative = inhibition, hits mostly inhibitors. Plk1 PBD binding of FITC phosphopeptide, fluorescence polarization. Serine/threonine-protein kinase PLK1 (Homo sapiens), P53350; further: series mostly up to about 57 µM; on the % scale 0 is the no-effect control and ±100 the full control effect; nearly all actives have a fitted effect of over 65% in size
S-ASM inh = Inhibitors of Secretory Acid Sphingomyelinase (S-ASM): qHTS; AID 504937, 2011; 340,000 compounds, 0.006% hits; Potency, µM (top dose mostly 57.5 µM), inactives show at the top dose activity change, negative = inhibition, actives largely listed as inhibitors; placental ASM, HMU-PC fluorogenic substrate, 60 min
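Fluorogenic HMU-PC substrate (9 uM final) is turned over by placental ASM in 60 min at 37 C after a 10 min compound preincubation. Reaction ended by alkaline stop (pH 10), with fluorescence read at 386/447 nm.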
VDR inhibitor = Inhibitors of the vitamin D receptor (VDR): qHTS. VDR-SRC2-3 peptide fluorescence polarization, 2 h. Potency, µM, for the others: max response, negative = inhibition, usual class: inhibitors. 400,000 compounds, 0.93% hits. AID 504847, 2011; further: on the % scale 0 is the no-effect control and ±100 the full control effect
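Two reagent solutions held at 4 deg C in the dark were dispensed, compounds pinned at 23 nl, and the mixture incubated 2 h at room temperature. Read-out: fluorescence polarization of VDR–SRC2-3 peptide binding.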
TDP1 inh = qHTS Assay for Inhibitors of Tyrosyl-DNA Phosphodiesterase (TDP1) | 350,000 compounds, 0.28% hits | Potency, µM (doses to about 130 µM), for inactives: at the highest dose activity change, negative = inhibition, usual class: inhibitors | recombinant TDP1, AlphaScreen DNA substrate cleavage | Tyrosyl-DNA phosphodiesterase 1 (Homo sapiens), Q9NUW8; further: on the % scale 0 is the no-effect control and ±100 the full control effect; nearly all actives have a fitted effect of over 40% in size
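Compounds were preincubated with Tdp1 (1 nM final) for 15 min at room temperature before substrate (15 nM final) started a 5 min reaction; beads (10 ug/ml final) were then added for 10 min before AlphaScreen detection.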
Active calls of the source: *; i = inactive; ? = inconclusive; . = no result given; [ ] = remark or other dose. Most compounds without a hit are left out; they make up all but 3.1% or so of the library. Unless noted, the call rests on the fitted dose curve; in most records, active means well fitted curve in the direction sought with a large enough effect; inconclusive means small, poorly fitted or top-dose-only effect, or another doubt; inactive means no such curve, though single readings can be large; an effect the other way counts as inactive or inconclusive. Potency means the concentration at half of the fitted maximal effect.

SMILES | Tb PFK inh | Pin1 inh | PLK1 PBD block | S-ASM inh | VDR inhibitor | TDP1 inh
Cc1ccc2c(CC(=O)OCc3cc(=O)n4c(n3)sc3ccccc34)coc2c1 | -6% | ? | ? | -15% | 5% | 25µM*
COc1cccc(NC(=O)c2oc3ccc(S(=O)(=O)N4CCC5(CC4)OCCO5)cc3c2C)c1 | . | 22% | . | . | 9% | 8%
COc1ccc(C)cc1S(=O)(=O)N1CCCCCC1 | 1% | -7% | 1% | 3% | -6% | -2%
O=C(Oc1nsnc1N1CCOCC1)c1ccccc1 | 1% | 1% | 24µM* | 3% | -13% | 1%
CCn1nnc2cc(C(=O)Nc3cccc(C)c3C)ccc21 | . | 1% | . | . | 10% | 5%
CCOc1cc(Br)cc(/C=C2\SC(=Nc3ccccc3)NC2=O)c1O | 3% | 4% | ? | -18% | ? | .
O=S(=O)(Nc1cccc2cccnc12)c1ccc(Br)s1 | . | -2% | . | . | . | 20%
O=c1oc2ccccc2cc1-c1nc2c(s1)CCc1ccccc1-2 | -1% | ? | 15µM* | 237% | -11% | -12%
O=C(Cc1c(O)c2ccccc2oc1=O)c1ccc(C(F)(F)F)cc1 | 3% | ? | -18% | 9% | -28% | .
COc1ccc(/C=N/Nc2nncn2N)cc1Br | 0% | 0% | -20% | 9% | 22µM* | .
Cc1ccc(SCc2c(C#N)c3ccccc3n2C)cc1 | -6% | 5% | 5.3µM* | -2% | -13% | -8%
NS(=O)(=O)c1ccc(NC(=O)CSC2CCCCC2)cc1 | -14% | -17% | 30µM* | -2% | ? | 1%
O=C(Cn1ncc2c([nH]c3ccccc32)c1=O)N1CCN(c2ccc(F)cc2)CC1 | 2% | -8% | ? | -2% | -19% | 6%
CC(C)(C)NC(=O)COC(=O)c1cncc(Br)c1 | 1% | -8% | 30µM* | 0% | -23% | -4%
CC(C)(C)C(=O)CN1C(=O)NC(c2ccccc2)(c2ccccc2)C1=O | -9% | -4% | -4% | 0% | -1% | 15%
CCC(=O)Nc1nnc(S(=O)(=O)N(CC)c2ccc(OC)cc2)s1 | 2% | 4% | -7% | -7% | 10% | .
Cc1cccc(C)c1NC(=O)CN1CCN(C(=O)c2ccc(OCc3cn4ccccc4n3)cc2)CC1 | ? | 2% | -15% | 2% | 6% | 45µM*
CSc1nnc(-c2ccco2)c(-c2ccco2)n1 | ? | ? | 27µM* | -1% | -4% | .
CC[n+]1c(/C=C/C=C2/N(C)c3ccccc3C2(C)C)sc2ccccc21 | . | . | . | . | 35µM* | .
CCOc1ccc(NC(=O)Cc2ccc(NC(=O)N3CCCCc4ccccc43)cc2)cc1 | . | -1% | . | . | 2% | 8%
CCCc1cc(C(=O)Nc2sc(C)c(C)c2C(=O)OCC)no1 | -10% | -1% | 21µM* | 25% | ? | -7%
COc1cccc(Nc2nnc(-c3cc4ccc(O)cc4oc3=O)s2)c1 | . | ? | . | . | 7% | ?
c1ccc(OCc2nn3c(Cn4cnc5ccccc54)nnc3s2)cc1 | -2% | ? | 24µM* | -14% | ? | 0%
CNc1sc(C(=O)c2ccc(F)cc2)c(N)c1-c1nc2ccccc2s1 | 3% | -1% | 21µM* | -3% | -15% | 12%
Cc1ccc(NC(=O)c2ccc(F)cc2)nc1 | 0% | -4% | 0% | 1% | -8% | -11%
SMILES | Tb PFK inh | Pin1 inh | PLK1 PBD block | S-ASM inh | VDR inhibitor | TDP1 inh
COc1ccc(C(=O)CC(=O)c2ccc(F)cc2)cc1 | . | 1% | -2% | 3% | -23% | .
COc1cccc(-c2nnc(NC(=O)c3ccco3)s2)c1 | 0% | 18% | -11% | -4% | -20% | 1%
CCCCC1=CC2=C(c3ccco3)C(=O)C(C)(OC(=O)c3cccs3)C(=O)C2=CO1 (stereo not drawn) | . | . | . | . | -18% | -1%
O=S(=O)(c1ccc(=S)[nH]c1)N1CCCCC1 | -6% | -9% | ? | -1% | -16% | 2%
CCc1cnc2c(c1SCC(=O)NCc1ccc(F)cc1)c(=O)n(C)c(=O)n2C | . | -4% | . | . | 1% | 0%
Cc1cc(Cl)ccc1N=c1ssnc1Cl | ? | -6% | 1.5µM* | -8% | ? | 3%
Cn1c(CNc2cccc(C(F)(F)F)c2)n[nH]c1=S | -5% | 8% | 27µM* | -2% | -5% | -7%
CC(=O)N1c2ccc(S(=O)(=O)NCC3CCC(C(=O)NC4CCCCC4C)CC3)cc2CC1C (stereo not drawn) | -2% | -1% | 27µM* | -1% | -18% | 1%
CCN(CC)C(=O)c1sc2nc(Cc3ccccc3)[nH]c(=O)c2c1C | 2% | 2% | 30µM* | 142% | ? | -1%
O=C(NCC1CCCO1)C1CCN(S(=O)(=O)N2CCCC2)CC1 (stereo not drawn) | 0% | 2% | 0% | 3% | -4% | 2%
O=C(/C=C/c1cccc([N+](=O)[O-])c1)c1ccccc1 | . | . | . | . | 20µM* | 9%
CCOc1ccc(N(C(C)C(=O)N2CCCC2)S(C)(=O)=O)cc1 (stereo not drawn) | 1% | -1% | 19µM* | 0% | ? | .
COc1cc(-c2coc3cc(OC)c(OC)c(OC)c3c2=O)cc(OC)c1OC | . | . | . | . | 1% | 11%[56.1 µM]
CCn1c2ccccc2c2cc(NC(C)=O)ccc21 | -7% | 4% | -2% | -5% | 7% | 4%
O=C(Nc1nc(-c2ccccc2)cs1)Nc1ccc(F)cc1F | -29% | 2% | ? | -2% | -6% | -5%
CC1(C)Cc2c(C#N)c(OCC(=O)c3ccccc3)nc(-c3ccoc3)c2CO1 | -1% | 6% | 27µM* | 17% | ? | -3%
O=C(CN1C(=O)COc2ccc(S(=O)(=O)N3CCCC3)cc21)NCCc1ccc(Cl)cc1 | . | -6% | . | . | 7% | 5%
CC(N)(COP(=O)(O)O)C(=O)O (stereo not drawn) | . | . | . | . | -7% | 0%
Cc1ccc(NC(=S)N2CCC(c3ccc(C)cc3)C2)cc1 (stereo not drawn) | -12% | 0% | 21µM* | -2% | ? | 5%

Source: PubChem
